From the supplement of paper PMC12819154, “High-throughput peptide-centric local stability assay extends protein–ligand identification to membrane proteins, tissues and bacteria” (Nature Structural & Molecular Biology, 2025)

Compound: Nc1ncnc2c1ncn2[C@@H]1O[C@H](COP(=O)(O)OP(=O)(O)OP(=O)(O)O)[C@@H](O)[C@H]1O [adenosine 5'-triphosphate]
Assay: log2 fold change of tryptic peptide abundance, ligand vs vehicle (limited proteolysis) (log2 ratio); higher = more trypsin-susceptible (destabilized)
Conditions: ligand concentration: 5 mM; sample: E. coli desalted lysate; replicate design: treated before aliquoting
Protocol: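 HT-PELSA: desalted E. coli K-12 BW25113 lysate (with 12 mM MgCl2) incubated with 5 mM ATP (pH 7) or water for 30 min at 25 C, then a 4 min trypsin pulse at 22 C. Peptides were quantified by DIA-MS (4 replicates). Value is the peptide log2 fold change (treated/control); negative = stabilized. Scale: negative = ligand-stabilized region.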
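Further: lysate desalted by size exclusion to strip endogenous ATP, peptide intensities built from DIA-NN precursor signals, and peptides missing any value discarded before comparison.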

UniProt P07604, sequence (P07604 whole entry): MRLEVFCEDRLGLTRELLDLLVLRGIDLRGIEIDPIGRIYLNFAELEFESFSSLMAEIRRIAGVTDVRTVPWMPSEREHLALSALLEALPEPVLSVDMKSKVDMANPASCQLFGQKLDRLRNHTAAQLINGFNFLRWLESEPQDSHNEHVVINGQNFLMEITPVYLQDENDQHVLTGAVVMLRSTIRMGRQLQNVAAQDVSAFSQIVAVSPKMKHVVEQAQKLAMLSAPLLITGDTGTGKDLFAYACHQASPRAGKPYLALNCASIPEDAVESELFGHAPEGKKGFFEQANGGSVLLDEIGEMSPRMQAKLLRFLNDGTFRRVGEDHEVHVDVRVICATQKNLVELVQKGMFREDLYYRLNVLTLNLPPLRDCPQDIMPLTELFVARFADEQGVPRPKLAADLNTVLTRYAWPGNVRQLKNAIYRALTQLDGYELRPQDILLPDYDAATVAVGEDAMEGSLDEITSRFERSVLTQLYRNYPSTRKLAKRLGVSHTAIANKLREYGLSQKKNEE
UniProt P77279, sequence (P77279 whole entry): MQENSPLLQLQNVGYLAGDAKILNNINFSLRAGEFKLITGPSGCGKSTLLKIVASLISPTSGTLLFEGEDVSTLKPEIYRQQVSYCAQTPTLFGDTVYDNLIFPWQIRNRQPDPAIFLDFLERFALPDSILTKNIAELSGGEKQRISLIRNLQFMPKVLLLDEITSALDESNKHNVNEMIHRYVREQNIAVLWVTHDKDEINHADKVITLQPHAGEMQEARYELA
UniProt P14294, sequence (P14294 whole entry): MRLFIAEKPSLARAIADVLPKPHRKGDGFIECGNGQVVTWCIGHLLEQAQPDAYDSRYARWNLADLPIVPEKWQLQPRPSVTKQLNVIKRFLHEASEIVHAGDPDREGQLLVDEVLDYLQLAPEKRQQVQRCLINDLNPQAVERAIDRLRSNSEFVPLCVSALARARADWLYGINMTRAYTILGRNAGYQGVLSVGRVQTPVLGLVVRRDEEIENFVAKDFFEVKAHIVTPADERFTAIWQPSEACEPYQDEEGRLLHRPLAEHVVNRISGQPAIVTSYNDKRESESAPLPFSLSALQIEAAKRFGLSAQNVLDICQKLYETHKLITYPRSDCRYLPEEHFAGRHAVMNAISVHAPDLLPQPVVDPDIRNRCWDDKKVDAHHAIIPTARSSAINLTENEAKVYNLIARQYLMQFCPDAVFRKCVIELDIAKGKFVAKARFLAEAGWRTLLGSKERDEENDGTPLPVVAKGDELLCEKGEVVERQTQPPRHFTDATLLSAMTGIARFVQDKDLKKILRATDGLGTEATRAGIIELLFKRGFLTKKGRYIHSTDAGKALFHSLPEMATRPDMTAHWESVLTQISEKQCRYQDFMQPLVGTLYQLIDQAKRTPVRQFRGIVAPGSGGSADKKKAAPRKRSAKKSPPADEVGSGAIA
UniProt P05804, sequence (P05804 whole entry, looked up): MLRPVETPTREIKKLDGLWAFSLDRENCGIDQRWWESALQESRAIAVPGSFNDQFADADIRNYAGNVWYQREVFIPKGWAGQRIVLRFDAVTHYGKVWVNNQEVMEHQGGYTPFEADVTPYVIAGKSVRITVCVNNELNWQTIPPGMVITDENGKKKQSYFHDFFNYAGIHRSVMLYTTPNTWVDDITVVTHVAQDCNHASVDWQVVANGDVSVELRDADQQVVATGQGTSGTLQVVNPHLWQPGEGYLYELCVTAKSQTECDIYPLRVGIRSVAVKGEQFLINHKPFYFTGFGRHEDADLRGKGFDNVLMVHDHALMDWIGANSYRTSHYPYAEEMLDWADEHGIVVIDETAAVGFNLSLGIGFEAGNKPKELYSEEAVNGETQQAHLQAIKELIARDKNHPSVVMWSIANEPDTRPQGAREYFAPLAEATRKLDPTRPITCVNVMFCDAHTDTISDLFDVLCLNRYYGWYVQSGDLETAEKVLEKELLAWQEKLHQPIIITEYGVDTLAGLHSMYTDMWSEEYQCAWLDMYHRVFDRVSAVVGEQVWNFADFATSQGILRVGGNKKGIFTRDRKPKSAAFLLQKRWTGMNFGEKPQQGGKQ
UniProt P06999, sequence (P06999 whole entry): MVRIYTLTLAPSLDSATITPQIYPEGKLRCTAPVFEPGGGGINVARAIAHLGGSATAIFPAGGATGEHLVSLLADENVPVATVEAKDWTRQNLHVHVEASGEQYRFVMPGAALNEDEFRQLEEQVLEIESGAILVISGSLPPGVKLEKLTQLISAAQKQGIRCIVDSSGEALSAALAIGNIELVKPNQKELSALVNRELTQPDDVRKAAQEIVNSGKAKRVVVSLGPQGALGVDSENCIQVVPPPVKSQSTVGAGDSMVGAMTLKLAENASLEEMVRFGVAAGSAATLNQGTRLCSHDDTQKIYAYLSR
UniProt P31455, sequence (P31455 whole entry): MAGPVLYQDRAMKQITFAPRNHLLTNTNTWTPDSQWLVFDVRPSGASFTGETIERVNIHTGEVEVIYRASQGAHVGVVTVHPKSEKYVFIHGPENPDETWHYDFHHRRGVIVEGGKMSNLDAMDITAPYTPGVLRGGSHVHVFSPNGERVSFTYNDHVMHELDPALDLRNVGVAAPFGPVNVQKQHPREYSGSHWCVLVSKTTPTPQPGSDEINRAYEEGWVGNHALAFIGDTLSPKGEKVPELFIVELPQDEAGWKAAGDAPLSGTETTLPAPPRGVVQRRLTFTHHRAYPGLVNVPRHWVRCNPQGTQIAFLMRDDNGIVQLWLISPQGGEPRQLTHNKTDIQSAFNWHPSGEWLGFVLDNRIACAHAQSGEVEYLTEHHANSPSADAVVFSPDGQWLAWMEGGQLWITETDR
UniProt P09147, sequence (P09147 whole entry): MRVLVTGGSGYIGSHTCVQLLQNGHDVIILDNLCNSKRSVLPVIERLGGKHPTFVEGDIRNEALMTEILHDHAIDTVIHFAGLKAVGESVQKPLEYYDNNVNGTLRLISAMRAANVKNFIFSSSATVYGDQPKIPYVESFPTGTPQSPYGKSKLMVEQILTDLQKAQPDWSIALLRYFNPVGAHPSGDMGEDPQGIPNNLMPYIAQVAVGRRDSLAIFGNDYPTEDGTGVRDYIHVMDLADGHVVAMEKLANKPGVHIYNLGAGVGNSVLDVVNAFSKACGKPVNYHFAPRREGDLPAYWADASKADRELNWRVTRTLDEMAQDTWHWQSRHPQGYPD
UniProt P00893, sequence (P00893 whole entry): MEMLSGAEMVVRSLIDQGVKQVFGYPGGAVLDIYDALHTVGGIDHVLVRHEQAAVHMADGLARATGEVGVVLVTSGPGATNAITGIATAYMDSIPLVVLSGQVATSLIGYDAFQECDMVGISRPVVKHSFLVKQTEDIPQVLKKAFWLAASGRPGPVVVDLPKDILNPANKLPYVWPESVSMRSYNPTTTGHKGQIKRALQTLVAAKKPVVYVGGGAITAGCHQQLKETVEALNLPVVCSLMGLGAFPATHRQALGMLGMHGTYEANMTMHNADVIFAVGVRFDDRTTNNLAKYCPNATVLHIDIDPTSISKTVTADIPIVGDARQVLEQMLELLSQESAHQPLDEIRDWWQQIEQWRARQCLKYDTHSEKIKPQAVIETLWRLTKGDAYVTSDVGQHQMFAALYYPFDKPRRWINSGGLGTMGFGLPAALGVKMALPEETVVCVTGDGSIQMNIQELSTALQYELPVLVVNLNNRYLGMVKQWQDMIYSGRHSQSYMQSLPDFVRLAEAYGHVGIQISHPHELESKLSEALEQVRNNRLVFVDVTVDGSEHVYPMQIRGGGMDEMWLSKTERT
UniProt P09546, sequence (P09546 whole entry): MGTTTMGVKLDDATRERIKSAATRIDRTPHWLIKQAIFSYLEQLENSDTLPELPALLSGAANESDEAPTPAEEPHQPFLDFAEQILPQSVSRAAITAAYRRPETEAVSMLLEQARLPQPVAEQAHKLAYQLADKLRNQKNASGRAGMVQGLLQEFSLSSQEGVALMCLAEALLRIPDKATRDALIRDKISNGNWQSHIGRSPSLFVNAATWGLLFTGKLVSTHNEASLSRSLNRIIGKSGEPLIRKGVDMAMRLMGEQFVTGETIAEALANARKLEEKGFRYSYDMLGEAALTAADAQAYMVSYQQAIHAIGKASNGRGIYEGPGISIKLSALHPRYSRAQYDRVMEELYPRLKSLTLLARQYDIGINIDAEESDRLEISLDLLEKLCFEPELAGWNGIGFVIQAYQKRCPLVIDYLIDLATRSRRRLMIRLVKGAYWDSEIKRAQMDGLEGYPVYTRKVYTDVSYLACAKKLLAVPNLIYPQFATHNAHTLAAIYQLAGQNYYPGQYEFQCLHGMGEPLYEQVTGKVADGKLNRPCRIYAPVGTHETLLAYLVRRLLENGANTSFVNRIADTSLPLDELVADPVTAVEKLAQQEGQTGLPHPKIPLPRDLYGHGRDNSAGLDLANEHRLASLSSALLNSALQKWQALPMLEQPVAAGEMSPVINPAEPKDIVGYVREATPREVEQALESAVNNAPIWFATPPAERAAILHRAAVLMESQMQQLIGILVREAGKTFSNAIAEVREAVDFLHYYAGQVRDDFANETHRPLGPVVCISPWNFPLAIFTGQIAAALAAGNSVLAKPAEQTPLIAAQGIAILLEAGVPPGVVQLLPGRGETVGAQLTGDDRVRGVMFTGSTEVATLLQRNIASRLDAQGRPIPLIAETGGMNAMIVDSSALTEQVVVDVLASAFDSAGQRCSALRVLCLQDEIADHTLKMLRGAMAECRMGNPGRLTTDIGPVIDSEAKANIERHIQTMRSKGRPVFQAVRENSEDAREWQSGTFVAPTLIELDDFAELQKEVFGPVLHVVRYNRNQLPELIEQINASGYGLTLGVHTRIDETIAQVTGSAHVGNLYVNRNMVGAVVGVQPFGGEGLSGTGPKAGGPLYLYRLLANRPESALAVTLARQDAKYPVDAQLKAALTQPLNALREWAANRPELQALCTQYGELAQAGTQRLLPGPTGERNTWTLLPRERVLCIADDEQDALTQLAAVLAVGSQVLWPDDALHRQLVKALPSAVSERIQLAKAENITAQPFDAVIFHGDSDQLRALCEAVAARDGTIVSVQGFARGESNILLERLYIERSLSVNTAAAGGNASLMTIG

Row | Target | log2 fold change
1 | UniProt P76035 (peptide sequence: TIATFQAYLGHPVR, peptide start residue: 176) | 0.609
2 | UniProt P27278 (peptide sequence: TFMSISGAQIR, peptide start residue: 202) | -2.94
3 | UniProt P32157 (peptide sequence: YPVDVYTGK, peptide start residue: 3) | -0.765
4 | UniProt P23857 (peptide sequence: ERIATAVPDKNDTVK, peptide start residue: 50) | 0.323
5 | UniProt P0A959 (peptide sequence: QGWMVLNGPKKHAK, peptide start residue: 249) | 1.18
6 | UniProt P22939 (peptide sequence: GLPTCHVK, peptide start residue: 97) | 0.252
7 | UniProt P64636 (peptide sequence: EDTIPFLEALK, peptide start residue: 96) | 0.412
8 | UniProt P39364 (peptide sequence: IIGQLMSDIR, peptide start residue: 82) | -0.915
9 | UniProt P37188 (peptide sequence: VNEIETYMDGVHLICTTAKVDR, peptide start residue: 41) | 0.402
10 | UniProt P77279 (peptide sequence: NIAELSGGEK, peptide start residue: 134) | -0.683
11 | UniProt P09147 (peptide sequence: REGDLPAYWADASKADR, peptide start residue: 292) | 0.627
12 | UniProt P27249 (peptide sequence: VEDLFIIATADRR, peptide start residue: 854) | 0.328
13 | UniProt P07604 (peptide sequence: YAWPGNVR, peptide start residue: 410) | -1.06
14 | UniProt P00893 (peptide sequence: HSQSYMQSLPDFVR, peptide start residue: 493) | 0.316
15 | UniProt P42593 (peptide sequence: MIEVTGVTLK, peptide start residue: 435) | -1.15
16 | UniProt P04995 (peptide sequence: TDLGDNAAVPVK, peptide start residue: 288) | 0.472

Row | Target | log2 fold change
17 | UniProt P23847 (peptide sequence: MAEMIQADWAK, peptide start residue: 392) | -0.859
18 | UniProt P27238 (peptide sequence: NKMTTEELAECLGVAK, peptide start residue: 6) | 0.577
19 | UniProt P06999 (peptide sequence: IYAYLSR, peptide start residue: 303) | -2.25
20 | UniProt P31455 (peptide sequence: AYPGLVNVPR, peptide start residue: 290) | -1.05
21 | UniProt P22188 (peptide sequence: LWCVFGCGGDRDK, peptide start residue: 380) | -1.25
22 | UniProt P15043 (peptide sequence: FGKPFMALIR, peptide start residue: 591) | 0.672
23 | UniProt P33667 (peptide sequence: MIGSNHLPECLR, peptide start residue: 220) | 0.32
24 | UniProt P21693 (peptide sequence: ELADQVAGELRR, peptide start residue: 82) | -1.53
25 | UniProt P09546 (peptide sequence: IYAPVGTHETLLAYLVRR, peptide start residue: 539) | 0.991
26 | UniProt P51024 (peptide sequence: QLIEMNR, peptide start residue: 75) | -0.359
27 | UniProt P24182 (peptide sequence: LMGDKVSAIAAMKK, peptide start residue: 112) | -1.24
28 | UniProt P14294 (peptide sequence: VQTPVLGLVVR, peptide start residue: 198) | -0.642
29 | UniProt P30958 (peptide sequence: FANWPVR, peptide start residue: 673) | -0.413
30 | UniProt P05804 (peptide sequence: DKNHPSVVMWSIANEPDTRPQGAR, peptide start residue: 399) | -0.737
31 | UniProt P07001 (peptide sequence: FFTGQITAAGK, peptide start residue: 152) | -0.651
